ChEMBL document CHEMBL4296182, “CO-ADD screening of NIH NCI Diversity Set V”
For part of these data: Measured potencies and affinities stand elsewhere.

How the values were obtained:
Staphylococcus aureus = assay: Antibacterial activity against Staphylococcus aureus MRSA ATCC 43300 (CO-ADD:GP_020); MIC in CAMBH media using NBS plates, by Resazurin F(560/590); type: functional; conditions: Concentration 20 uM, ASSAY_TEST Inhibition of Bacterial Growth, detection method Resazurin, Fluorescence (ex560/em590), MEDIA CAMHB, plate type 384well, CORNING #3640, time 18 hr
Acinetobacter baumannii = assay: Antibacterial activity against Acinetobacter baumannii ATCC 19606 (CO-ADD:GN_034); MIC in CAMBH media using NBS plates, by Resazurin F(560/590); type: functional; conditions: Concentration 20 uM, ASSAY_TEST Inhibition of Bacterial Growth, detection method Resazurin, Fluorescence (ex560/em590), MEDIA CAMHB, plate type 384well, CORNING #3640, time 18 hr
Escherichia coli = assay: Antibacterial activity against Escherichia coli ATCC 25922 (CO-ADD:GN_001); MIC in CAMBH media using NBS plates, by Resazurin F(560/590); type: functional; conditions: Concentration 20 uM, ASSAY_TEST Inhibition of Bacterial Growth, detection method Resazurin, Fluorescence (ex560/em590), MEDIA CAMHB, plate type 384well, CORNING #3640, time 18 hr
Klebsiella pneumoniae = conditions: Concentration 20 uM; ASSAY_TEST Inhibition of Bacterial Growth; detection method Absorption (OD600); MEDIA CAMHB; plate type 384well; NBS; CORNING #3640; time 18 hr
Candida albicans = conditions: 20 µM
Cryptococcus neoformans = conditions: Concentration 20 uM; ASSAY_TEST Inhibition of Fungal Growth; detection method Resazurin; Absorption (OD600-OD570); plate type 384well; NBS; CORNING #3640

Structure (SMILES)	Inhibition (Staphylococcus aureus)	Inhibition (Acinetobacter baumannii)	Inhibition (Escherichia coli)	Inhibition (Klebsiella pneumoniae)	Inhibition (Candida albicans)	Inhibition (Cryptococcus neoformans)
O=C(c1ccccc1)C1C(c2ccccc2)C1[N+](=O)[O-] (centres undefined)	0.24%	5.31%	-7.09%	8.34%	7.18%	-2.68%
S=C(Nc1ccccc1)Nc1nccs1	-6.83%	13.46%	-3.08%	13.95%	19.1%	1.13%
Cc1nn(-c2ccccc2)nc1C(=O)Nc1ccc2[nH]ncc2c1	18.91%	2.54%	5.87%	6.45%	-0.76%	-15.47%
Oc1cc(-c2nn[nH]n2)nc(O)n1	15.18%	-5.46%	13.37%	14.33%	1.84%	0.69%
Oc1ccc(Nc2ccc3ccccc3c2)cc1	-6.35%	-10.62%	-3.9%	4.89%	3.31%	-6.09%
Oc1cc(-n2cccn2)c(O)cc1-n1cccn1	6.47%	8.87%	-3.84%	16.86%	25.5%	-4.6%
Cn1c(=O)c2nc(COc3ccc(C(C)(C)C)cc3)[nH]c2n(C)c1=O	-1.06%	-14.84%	1.91%	9.47%	3.68%	-17.46%
CCCCOC(=O)c1cccnc1	2.44%	-6.99%	12.49%	13.5%	1.04%	-0.89%
CC(=O)NC1=C/C(=C\[N+](=O)[O-])C=C1O	-1.13%	0.39%	10.35%	11.59%	0.53%	-2.2%
Cc1ccc2c(c1)C(=C(C#N)C#N)CCN2	5.58%	12.47%	3.17%	22.07%	3.21%	-7.98%
CC(=O)c1c(O)c(C)c(O)c2c1OC1=CC(=O)/C(=C(/C)N)C(=O)C12C (centres undefined)	-3.02%	6.34%	8.14%	14.26%	6.96%	-10.35%
Cc1cc(O)c(C(C)C)cc1NC(=O)Nc1cccc2ccccc12	-3.74%	-15.42%	2.96%	4.38%	8.57%	-2.63%
CC(C)c1ncc(CO)n1Cc1c(Cl)cccc1Cl	10.51%	3.11%	9.5%	7.27%	0.71%	-9.37%
CC(C)(C)N1CC(OC(N)=O)C1	21.14%	-14.09%	8.01%	8.74%	1.7%	-9.34%
O=C(/C=C\c1ccc2ccccc2n1)c1cc(Cl)ccc1O	-11.69%	-4.27%	-19.12%	3.11%	16.4%	-1.96%
Cn1c(=O)c2c(nc(OCCc3ccccc3)n2C)n(C)c1=O	6.63%	-9.02%	8.83%	12.12%	3.96%	-6.56%
CC1(C)c2ccccc2-c2nc3ccccc3cc2C1O (centres undefined)	15.31%	7.67%	-1.43%	14.38%	9.47%	-10.94%
COc1cc2c(O)cc(C(=O)O)c(-c3cc(OC)c(OC)c(OC)c3)c2cc1OC	5.82%	-7.99%	8.13%	8.82%	-0.33%	-9.59%
C(COC1CC2CC1C1C2CC2OC21)OC1CC2CC1C1C2CC2OC21 (centres undefined)	7.31%	15%	5.47%	11.14%	-1.79%	-10.71%
CCC1(CC)C(=O)NC(=S)N=C1N	2.67%	-4.28%	12.79%	14.22%	7.8%	-2.67%
O=C(O)C(Cc1ccccc1N(CCO)CCO)N1C(=O)c2ccccc2C1=O (centres undefined)	11.82%	6.12%	3.59%	11.57%	0.11%	-6.78%
O=C(Nc1ccccc1-c1ccccc1)C(=O)Nc1ccccc1-c1ccccc1	3.9%	-8.51%	-14.91%	2.5%	2.13%	4.35%
COC(=O)C1(C(=O)OC)C2C(=O)C3C(C21)C3(C(=O)OC(C)(C)C)C(=O)OC(C)(C)C (centres undefined)	5.34%	-10.49%	12.49%	9.29%	0.63%	-1.86%
CCOC(=O)N1CCc2cc(OC)c(OC)c3c2c1cc1cc(OC)c(OC)cc13	-2.61%	-15.62%	19.24%	9.85%	5.76%	-3.38%
O=c1[nH]c2c(cnn2-c2ccc(Cl)cc2)c(=O)n1-c1cccc(Cl)c1	5.86%	6.48%	-10.38%	28.41%	2.46%	-10.88%

Structure (SMILES)	Inhibition (Staphylococcus aureus)	Inhibition (Acinetobacter baumannii)	Inhibition (Escherichia coli)	Inhibition (Klebsiella pneumoniae)	Inhibition (Candida albicans)	Inhibition (Cryptococcus neoformans)
CCOC(=O)C(=O)Cc1nc2ccccc2s1	2.9%	-6.12%	10.05%	6.52%	16%	-6.27%
COc1cc(NC(=O)c2cc3ccccc3cc2O)c(OC)cc1Cl	15.9%	4.67%	-1.76%	8.39%	2.82%	-1.31%
COc1ccc2c(n1)Sc1nc3ccccc3nc1N2	9.7%	-15.29%	7.15%	4.25%	3.02%	-8.75%
CC1(C)N=C(N)N=C(N)N1c1cccc(CN)c1.CCS(=O)(=O)O	8.6%	-6.92%	11.68%	13.8%	2.57%	-7.41%
C=CCSC(CC)(CC)C(N)=O	1.95%	-2.06%	-8.58%	10.13%	1.53%	7.21%
Cc1cc(NC(=O)Nc2cccc3ccccc23)no1	-11.32%	-7.4%	9.22%	-0.15%	8.31%	-12.19%
Clc1ccc(-c2nc(-c3cc4cc(Cl)ccc4o3)cs2)cc1	-3.66%	8.53%	11.7%	9.81%	1.45%	-4.29%
Cc1nc2ccccc2nc1NS(=O)(=O)c1ccc(N)cc1	-35.57%	-9.78%	-4.56%	7.2%	4.92%	-5.27%
CC(C)(C)CC(C)(C)n1nnnc1N	12.74%	-17.3%	15.8%	12.31%	0.83%	-5.24%
O=C(Nc1ccc2ncccc2c1)Nc1ccc2ncccc2c1	9.01%	-26.89%	13.25%	9.25%	0.58%	-19.53%
Cc1ccc(NC(=O)Nc2cccnc2)cc1NC(=O)Nc1cccnc1	4.86%	3.3%	5.1%	8.48%	-3.78%	-10.14%
CC(C)(C(N)=O)c1ccccc1	17.59%	-10.23%	13.36%	17.26%	-1.04%	-2.3%
OCCN1CCSC1=S	15.14%	-9.39%	8.07%	16.39%	1.12%	-6.82%
O=C1CCC(c2ccccc2)(c2ccccc2)CC1	-6.5%	-6.38%	1.3%	-0.79%	-1.35%	-9.68%
CC(C)COC(=O)NC1c2ccccc2Oc2ccccc21	8.22%	-2.15%	3.09%	8.74%	5.64%	-2.37%
Cc1ccc(C2C=CC(C#N)=CN2Cc2ccccc2)cc1 (centres undefined)	18.9%	-15.76%	11.73%	11.58%	-1.48%	-7.94%
CCCn1cnc2c(S)nc(N)nc21	0.53%	-16.82%	10%	2.88%	-1.47%	-9.79%
COc1ccc2[nH]c(-c3ccccc3)cc2c1	9.9%	3.58%	0.95%	16.65%	6.65%	-9.39%
OCC1CCCC(n2cnc3c(S)ncnc32)O1 (centres undefined)	9.66%	5.96%	6.02%	14.91%	14%	-13.51%
O=C(/C=C\c1ccc(O)c(O)c1)OC1C(O)CC(OC(=O)/C=C/c2ccc(O)c(O)c2)(C(=O)O)CC1O (centres undefined)	21.21%	-10.3%	9.77%	14%	-2.85%	-1.87%
CC(C)(C)N1CCC1CN (centres undefined)	2.17%	-8.31%	10.97%	10.11%	3.04%	-5.34%
Cc1cc(C)n(C(=N)NC(=O)c2ccc([N+](=O)[O-])cc2)n1	1.83%	1.39%	-7.33%	8.27%	3.88%	44.63%
COc1ccc(NC2=CC(=S)NC(C)(C)C2)cc1	11.18%	-15.84%	12.98%	4.99%	2.09%	-8.08%
CC(=O)[C@H]1CC[C@H]2[C@@H]3CCC4=CC(=O)C=C[C@]4(C)[C@H]3C(=O)C[C@]12C	11.15%	-7.04%	-4.55%	23.74%	4.8%	-6.32%
